In all, about 81,000 sequences were measured (“one-hybrid fitness for binding NBS DNA”: median about -0.1, highest 2% from about 0.36 on). This excerpt belongs to a sample that is enriched for the highest values.
B1: Caulobacter ParB omega fusion; a variant is named by its letters at X, in order, B8GW30 (parent)
chain: MESVVVGEPGMSEGRRGLGRGLSALLGEVDAAPAQAPGEQLGGSREAPIEILQRNPDQPRRTFREEDLEDLSNSIREKGVLQPILVRPSPDTAGEYQIVAGERAWRAAQRAGLKTVPIMVRELDDLAVLEIGIIENVQRADLNVLEEALSYKVLMEKFERTQENIAQTIGKSXSHVANXMRLLXLPDEVQSYLVSGELTAXHARAIAAAADPVALAKQIIEGGLSVRETEALARKAPNLSAGKSKGGRPPRVKDTDTQALESDLSSVLGLDVSIDHRGSTGTLTITYATLEQLDDLCNRLTRGI

Variants of: B1
Assay: one-hybrid fitness for binding NBS DNA (the Noc-binding site; scaled: cognate 1, non-cognate 0); higher = stronger binding
Conditions: with NBS DNA site
Procedure, shortened: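 Caulobacter ParB libraries with four specificity codons randomised were screened by bacterial one-hybrid selection in the E. coli USO strain, using a HIS3 reporter whose site lies 19 bp from the promoter. Selection ran for 48 hours at 37°C on M9 lacking histidine, with 0.1 mM IPTG and 5 mM 3-AT. Plasmids were Illumina-sequenced before and after selection, three replicate libraries were pooled, and variants with under 10 reads were dropped. Fitness is the log change in each variant's read ratio to wild type, rescaled against the cognate and non-cognate sites.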

Row | Variant | one-hybrid fitness for binding NBS DNA
1 | LIKT | ≤ 0.2
2 | VQSV | ≤ 0.2
3 | DCSG | ≤ 0.2
4 | TPHH | ≤ 0.2
5 | LLVG | ≤ 0.2
6 | TAIG | ≤ 0.2
7 | HVIC | ≤ 0.2
8 | VVRW | ≤ 0.2
9 | RMCH | ≤ 0.2
10 | RMDR | ≤ 0.2
11 | RMCN | ≤ 0.2
12 | RMNR | 0.545
13 | RMNN | ≤ 0.2
14 | RMCR | 0.433
15 | NAAS | ≤ 0.2
16 | FAYR | ≤ 0.2
17 | FAFR | 0.364
18 | FAAL | ≤ 0.2
19 | FAAR | ≤ 0.2
20 | FARL | ≤ 0.2
21 | FAFL | 0.451
22 | MKNR | ≤ 0.2
23 | NTMM | ≤ 0.2
24 | VTYY | ≤ 0.2

Row | Variant | one-hybrid fitness for binding NBS DNA
25 | HWST | ≤ 0.2
26 | WHPR | ≤ 0.2
27 | RKLH | 0.227
28 | RPLR | ≤ 0.2
29 | RKLN | ≤ 0.2
30 | RSLR | 0.339
31 | RKLR | 0.525
32 | RCLR | 0.416
33 | VCVG | ≤ 0.2
34 | QFIL | ≤ 0.2
35 | QQSQ | ≤ 0.2
36 | QQAQ | ≤ 0.2
37 | QQRQ | 0.421
38 | QQLQ | ≤ 0.2
39 | QQYQ | ≤ 0.2
40 | QQKQ | 0.493
41 | QQVQ | 0.395
42 | QQVF | ≤ 0.2
43 | FDNG | ≤ 0.2
44 | NNAW | ≤ 0.2
45 | YMTS | ≤ 0.2
46 | GPQR | ≤ 0.2
47 | YAEG | ≤ 0.2
48 | QGWN | ≤ 0.2

Row | Variant | one-hybrid fitness for binding NBS DNA
49 | VMDS | ≤ 0.2
50 | LDDR | ≤ 0.2
51 | SESE | ≤ 0.2
52 | DLGS | ≤ 0.2
53 | RFYT | ≤ 0.2
54 | RERT | ≤ 0.2
55 | RIRT | 0.615
56 | RFRT | 0.456
57 | RAWT | 0.236
58 | RCRT | 0.706
59 | RART | 0.621
60 | RAYT | 0.353
61 | RPRT | ≤ 0.2
62 | RIYT | 0.34
63 | RIPT | ≤ 0.2
64 | RFDT | ≤ 0.2
65 | PNYV | ≤ 0.2
66 | RQPS | ≤ 0.2
67 | SQNC | ≤ 0.2
68 | HISC | ≤ 0.2
69 | LSFT | ≤ 0.2
70 | TGSY | ≤ 0.2
71 | KYSS | ≤ 0.2
72 | CQDS | ≤ 0.2

Row | Variant | one-hybrid fitness for binding NBS DNA
73 | RSIT | ≤ 0.2
74 | RCDT | 0.266
75 | RPYT | ≤ 0.2
76 | RSYT | 0.322
77 | RCYT | 0.517
78 | RSRT | 0.602
79 | CPVW | ≤ 0.2
80 | KHGP | ≤ 0.2
81 | QYAH | ≤ 0.2
82 | QYFS | ≤ 0.2
83 | QYFN | ≤ 0.2
84 | QYAR | 0.517
85 | QYFR | 0.366
86 | QYAN | ≤ 0.2
87 | INHG | ≤ 0.2
88 | YKQS | ≤ 0.2
89 | TADE | ≤ 0.2
90 | RSLS | 0.303
91 | RCLS | 0.396
92 | RRLS | 0.606
93 | RRLP | ≤ 0.2
94 | RRLH | 0.365
95 | RRLN | 0.23
96 | RCLH | ≤ 0.2

Row | Variant | one-hybrid fitness for binding NBS DNA
97 | RPLS | ≤ 0.2
98 | RRLD | ≤ 0.2
99 | GLNS | ≤ 0.2
100 | KRSF | ≤ 0.2
101 | ASNS | ≤ 0.2
102 | DKMS | ≤ 0.2
103 | HKVM | ≤ 0.2
104 | VYHT | ≤ 0.2
105 | KGST | ≤ 0.2
106 | WSCT | ≤ 0.2
107 | QKFR | 0.435
108 | QKAR | 0.606
109 | QKAK | ≤ 0.2
110 | QKFP | ≤ 0.2
111 | QKFH | ≤ 0.2
112 | QKAH | ≤ 0.2
113 | GQKR | 0.201
114 | SYQK | ≤ 0.2
115 | QSNR | 0.62
116 | QHNR | 0.618
117 | QHDR | 0.336
118 | QINR | 0.479
119 | QSDR | 0.317
120 | QIDR | 0.234

Row | Variant | one-hybrid fitness for binding NBS DNA
121 | QCDR | 0.402
122 | QPDR | ≤ 0.2
123 | QINN | ≤ 0.2
124 | QDDR | ≤ 0.2
125 | QSNP | ≤ 0.2
126 | QHNP | ≤ 0.2
127 | PRGP | ≤ 0.2
128 | QANN | ≤ 0.2
129 | QADR | 0.314
130 | QFNR | 0.268
131 | QLND | ≤ 0.2
132 | QCNR | 0.751
133 | QLDR | 0.295
134 | QLNR | 0.551
135 | QPNR | 0.236
136 | QANR | 0.583
137 | NTLI | ≤ 0.2
138 | VIMF | ≤ 0.2
139 | LAGN | ≤ 0.2
140 | EMRR | 0.21
141 | ADQR | ≤ 0.2
142 | FNIT | ≤ 0.2
143 | RPMM | ≤ 0.2
144 | GCIC | ≤ 0.2

Row | Variant | one-hybrid fitness for binding NBS DNA
145 | QTNG | 0.286
146 | QTNR | 0.936
147 | QTNK | 0.304
148 | QTDR | 0.483
149 | DTRR | 0.303
150 | NTRR | 0.235
151 | QTDP | ≤ 0.2
152 | QTYR | 0.691
153 | QTRR | 1.15
154 | PSTM | ≤ 0.2
155 | IDSK | ≤ 0.2
156 | HNGW | ≤ 0.2
157 | VPAW | ≤ 0.2
158 | YCQT | ≤ 0.2
159 | TPGL | ≤ 0.2
160 | LPPV | ≤ 0.2
161 | HSKL | ≤ 0.2
162 | ICKS | ≤ 0.2
163 | CRKT | 0.365
164 | IRKS | 0.37
165 | ISKT | ≤ 0.2
166 | ISNT | ≤ 0.2
167 | IRNT | 0.451
168 | CCKT | ≤ 0.2

Row | Variant | one-hybrid fitness for binding NBS DNA
169 | IRVT | ≤ 0.2
170 | CRVT | ≤ 0.2
171 | IRKT | 0.471
172 | IRKD | ≤ 0.2
173 | IRDT | ≤ 0.2
174 | NWRM | ≤ 0.2
175 | VPHA | ≤ 0.2
176 | QWQG | ≤ 0.2
177 | FVWR | ≤ 0.2
178 | DGRN | ≤ 0.2
179 | NANS | ≤ 0.2
180 | VHVA | ≤ 0.2
181 | KSLV | ≤ 0.2
182 | HSRL | ≤ 0.2
183 | ISKR | 0.243
184 | IRYR | 0.226
185 | IRRR | 0.601
186 | IRDR | ≤ 0.2
187 | IRNR | 0.422
188 | ICNR | ≤ 0.2
189 | IRRT | 0.423
190 | ICRR | 0.291
191 | IRKR | 0.67
192 | ICKR | 0.273

Row | Variant | one-hybrid fitness for binding NBS DNA
193 | IRYT | ≤ 0.2
194 | ICRT | ≤ 0.2
195 | HAYM | ≤ 0.2
196 | CMSN | ≤ 0.2
197 | ARHS | ≤ 0.2
198 | TQNT | ≤ 0.2
199 | TSWF | ≤ 0.2
200 | VQPL | ≤ 0.2
201 | RWGG | ≤ 0.2
202 | MFWL | ≤ 0.2
203 | RIRE | ≤ 0.2
204 | TLNG | ≤ 0.2
205 | DAAP | ≤ 0.2
206 | GRNT | ≤ 0.2
207 | VFAC | ≤ 0.2
208 | QHDA | ≤ 0.2
209 | QHYA | 0.291
210 | QHRA | 0.533
211 | QCRA | 0.658
212 | QMRA | 0.569
213 | QCYA | 0.328
214 | QAYA | 0.249
215 | QADA | ≤ 0.2
216 | QMYA | 0.267

Row | Variant | one-hybrid fitness for binding NBS DNA
217 | QARA | 0.519
218 | QPRA | ≤ 0.2
219 | QMDA | ≤ 0.2
220 | QTEQ | ≤ 0.2
221 | PTMF | ≤ 0.2
222 | HNHR | ≤ 0.2
223 | PCGG | ≤ 0.2
224 | TWLL | ≤ 0.2
225 | LKVE | ≤ 0.2
226 | PCRQ | ≤ 0.2
227 | SSRV | ≤ 0.2
228 | HLTD | ≤ 0.2
229 | QIRA | 0.386
230 | QLYA | ≤ 0.2
231 | QLRA | 0.479
232 | QSYA | 0.208
233 | QIYA | ≤ 0.2
234 | QLDA | ≤ 0.2
235 | QKYA | 0.249
236 | QKFA | ≤ 0.2
237 | QSDA | ≤ 0.2
238 | QIAA | ≤ 0.2
239 | QKRA | 0.539
240 | QSRA | 0.516

Row | Variant | one-hybrid fitness for binding NBS DNA
241 | MCAS | ≤ 0.2
242 | PTRY | ≤ 0.2
243 | CVKD | ≤ 0.2
244 | PVDC | ≤ 0.2
245 | YENN | ≤ 0.2
246 | QHSL | ≤ 0.2
247 | RRYG | 0.331
248 | RCVS | 0.335
249 | RRRG | 0.497
250 | RRDG | ≤ 0.2
251 | RRVM | 0.206
252 | RCRM | 0.231
253 | RRVD | ≤ 0.2
254 | RRRM | 0.651
255 | RRYM | 0.296
256 | RRVS | 0.605
257 | RRKM | 0.647
258 | RCKM | 0.238
259 | HRIT | ≤ 0.2
260 | SNQT | ≤ 0.2
261 | TVTC | ≤ 0.2
262 | GVCG | ≤ 0.2
263 | MMPN | ≤ 0.2
264 | MEVE | ≤ 0.2

Row | Variant | one-hybrid fitness for binding NBS DNA
265 | LLMQ | ≤ 0.2
266 | CKKG | ≤ 0.2
267 | RRVP | ≤ 0.2
268 | RRYP | ≤ 0.2
269 | RRYF | ≤ 0.2
270 | RRVN | 0.238
271 | RRKN | 0.646
272 | RCKN | 0.27
273 | RRKD | 0.226
274 | RRKP | 0.379
275 | RRDF | ≤ 0.2
276 | RRRF | 0.442
277 | RRKS | 0.68
278 | RRKE | 0.214
279 | TKMW | ≤ 0.2
280 | MWVR | ≤ 0.2
281 | CLAT | ≤ 0.2
282 | TSDV | ≤ 0.2
283 | AMPA | ≤ 0.2
284 | PHPV | ≤ 0.2
285 | QICI | ≤ 0.2
286 | IYNQ | ≤ 0.2
287 | TYVC | ≤ 0.2
288 | YDYM | ≤ 0.2

Row | Variant | one-hybrid fitness for binding NBS DNA
289 | LLAR | ≤ 0.2
290 | RRKL | 0.259
291 | RRVF | ≤ 0.2
292 | RCKK | 0.248
293 | RSKY | 0.29
294 | RRKK | 0.438
295 | RRVK | ≤ 0.2
296 | RCKF | ≤ 0.2
297 | RRKY | 0.79
298 | RRVY | 0.301
299 | RRKF | 0.484
300 | RRVH | 0.321
301 | RRKH | 0.798
302 | SCIR | ≤ 0.2
303 | RESS | ≤ 0.2
304 | WPIG | ≤ 0.2
305 | WPLC | ≤ 0.2
306 | PERM | ≤ 0.2
